Records with an inconclusive call do not appear. The source made the active and inactive calls. Rule for the calls: active = hit-call score of the fitted dose curve at least 0.9, where 1 is the maximum; inconclusive = response in the unintended direction; inactive = score below 0.9.
biological target: human RAR-related Orphan Receptor beta (RORb), RORB (gene 6096) (UniProt Q92753); experiment: ATG_RORb_TRANS: Attagene TRANS-FACTORIAL HepG2 Assay for human RAR-related Orphan Receptor beta (RORb) (AID 2283010)
Procedure: ATG_TRANS is a cell-based, multiplexed-readout assay that uses HepG2, a human liver cell line, with measurements taken at 24 hours after chemical dosing in a 24-well plate.ATG_RORb_TRANS is one of 30 assay component(s) measured or calculated from the ATG_TRANS assay. It is designed to make measurements of mRNA induction, a form of inducible reporter, as detected with fluorescence intensity signals by Reverse transcription polymerase chain reaction (RT-PCR) and Capillary electrophoresis technology.Data from the assay component ATG_RORb_TRANS was analyzed into 1 assay endpoint. This assay endpoint, ATG_RORb_TRANS, was analyzed in the positive analysis fitting direction relative to DMSO as the negative control and baseline of activity. Using a type of inducible reporter, measures of mRNA for gain-of-signal activity can be used to understand the reporter gene at the transcription factor-level as they relate to the gene RORB. Furthermore, this assay endpoint can be referred to as a primary readout, because this assay has produced multiple assay endpoints where this one serves a reporter gene function. To generalize the intended target to other relatable targets, this assay endpoint is annotated to the nuclear receptor intended target family, where the subfamily is orphan.
Human liver HepG2 cells are transiently transfected with multiple reporter transcription units (MRTUs) in 6-well plates using FuGene 6 reagent (Roche; 3 ml FuGene/1 mg DNA). The MRTU constructs are regulated by a cis-regulating element (promoter). […] A major difference between the CIS and TRANS system is that in CIS activities of endogenous TFs are measured, whereas the TRANS assay evaluates changes in activities of exogenous, chimeric NR-Gal4 proteins. […] At the end of 24 hour incubation, total RNA was isolated using TriZol reagent (Invitrogen). The isolated RNA is then reverse-transcribed using oligo(dT) primer and Mo-MLV reverse transcriptase (Invitrogen) with DNAse I (Ambion) treatment for 30 min. The one-tenth of the produced cDNA was amplified by PCR using Taq DNA polymerase (Invitrogen) and two reporter sequence-specific primers. The PCR products were fluorescently labeled by primer extension with 6-arboxyfluorescein (6-FAM) 5'-labeled reporter sequence-specific primer (2 min at 95 C, 20 s at 68 C and 10 min at 72 C) and these products were digested with 5U of HpaI (New England Biolabs) for 2h at 37 C. The fragments were purified using Qiaquick PCR columns (Qiagen), analyzed on an ABI 3130xL genetic analyzer (Applied Biosystems) with peak positions identified by using a set of X-rhodamine (ROX)-labeled MapMarker1000 molecular weight standards (BioVentures). The raw capillary electrophoresis data was processed using Attagraph software (Attagene).

Chain of human RAR-related Orphan Receptor beta (RORb), RORB (gene 6096) (Q92753 whole entry, looked up): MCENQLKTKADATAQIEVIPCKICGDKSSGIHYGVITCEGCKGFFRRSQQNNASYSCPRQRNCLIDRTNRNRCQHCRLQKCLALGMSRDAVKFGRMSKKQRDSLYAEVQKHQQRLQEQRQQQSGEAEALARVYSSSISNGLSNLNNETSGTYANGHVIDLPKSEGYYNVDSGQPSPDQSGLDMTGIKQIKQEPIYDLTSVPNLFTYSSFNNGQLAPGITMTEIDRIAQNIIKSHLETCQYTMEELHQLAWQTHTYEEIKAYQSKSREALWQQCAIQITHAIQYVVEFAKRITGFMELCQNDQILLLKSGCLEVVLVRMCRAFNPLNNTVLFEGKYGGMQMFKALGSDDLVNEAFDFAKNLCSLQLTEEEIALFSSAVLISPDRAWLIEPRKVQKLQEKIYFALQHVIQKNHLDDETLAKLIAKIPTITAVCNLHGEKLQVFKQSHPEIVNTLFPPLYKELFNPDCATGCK

| SMILES | outcome |
| --- | --- |
| COCc1cnc(C2=NC(C)(C(C)C)C(=O)N2)c(C(=O)O)c1 (centres undefined) | inactive |
| O=C(Nc1ccccc1-c1ccc(Cl)cc1)c1cccnc1Cl | inactive |
| COc1cc(OC)nc(NC(=O)NS(=O)(=O)c2ncccc2OCC(F)(F)F)n1 | inactive |
| COP(=O)(OC)O/C(C)=C/C(=O)N(C)C | inactive |
| CCCN(CC)CC1COC2(CCC(C(C)(C)C)CC2)O1 (centres undefined) | inactive |
| Nc1c(Cl)c(F)nc(OCC(=O)O)c1Cl | inactive |
| CCSC(=O)N1CCCCCC1 | inactive |
| CCOP(=S)(OCC)Oc1nc(Cl)n(C(C)C)n1 | inactive |
| CC1(C)C(C=C(Cl)Cl)C1C(=O)OC(C#N)c1cccc(Oc2ccccc2)c1 (centres undefined) | inactive |
| CCNC(=O)NC(=O)C(C#N)=NOC | inactive |
| COP(=S)(OC)Oc1ccc([N+](=O)[O-])c(C)c1 | inactive |
| COC(=O)N(C(=O)N1CO[C@@]2(C(=O)OC)Cc3cc(Cl)ccc3C2=N1)c1ccc(OC(F)(F)F)cc1 | inactive |
| CSC(=O)c1c(C(F)F)nc(C(F)(F)F)c(C(=O)SC)c1CC(C)C | inactive |
| O=c1n(Cl)c(=O)n(Cl)c(=O)n1Cl | inactive |
| O=C1C2CC=CCC2C(=O)N1SC(Cl)(Cl)Cl (centres undefined) | inactive |
| N#CN=C1SCCN1Cc1ccc(Cl)nc1 | inactive |
| COP(=S)(OC)SCn1nnc2ccccc2c1=O | inactive |

| SMILES | outcome |
| --- | --- |
| CCC(C)n1c(=O)[nH]c(C)c(Br)c1=O (centres undefined) | inactive |
| Cc1c(COC(=O)[C@@H]2[C@H](/C=C(\Cl)C(F)(F)F)C2(C)C)cccc1-c1ccccc1 | inactive |
| CCN(CC)C(=O)C(C)Oc1cccc2ccccc12 (centres undefined) | inactive |
| COc1ccc(-c2ccccc2)cc1NNC(=O)OC(C)C | inactive |
| CC(C)C1(C)N=C(c2ncccc2C(=O)O)NC1=O (centres undefined) | inactive |
| Nc1cnn(-c2ccccc2)c(=O)c1Cl | inactive |
| Cc1cnc(C2=NC(C)(C(C)C)C(=O)N2)c(C(=O)O)c1 (centres undefined) | inactive |
| CC(C)N1C(=O)N(c2ccccc2)CSC1=NC(C)(C)C | inactive |
| COC(=O)NC(=S)Nc1ccccc1NC(=S)NC(=O)OC | inactive |
| CCCC(=NOCC)C1=C(O)CC(CC(C)SCC)CC1=O (centres undefined) | inactive |
| Cc1cc(C)nc(Nc2ccccc2)n1 | inactive |
| CNC(=O)Oc1cccc2ccccc12 | inactive |
| CCOc1nc(C(Cl)(Cl)Cl)ns1 | inactive |
| CCCCOCN(C(=O)CCl)c1c(CC)cccc1CC | inactive |
| CC1(C)CON(Cc2ccccc2Cl)C1=O | inactive |
| CC(C)Oc1cccc(NC(=O)c2ccccc2C(F)(F)F)c1 | inactive |
| Cc1nc(N(C)C)nc(OC(=O)N(C)C)c1C | inactive |

From PubChem BioAssay (EPA / NIEHS)
